In PubChem BioAssay (NCI) one finds growth data, which are given here for 16 compounds.

Some test systems named below: HCT-15 colon; HT29 colon; SNB-75 CNS; U251 CNS; PC-3 prostate; SK-MEL-5 melanoma; UACC-62 melanoma; SK-MEL-28 melanoma; LOX IMVI melanoma; SNB-19 CNS.
Test in all cases: NCI-60 one-dose screen, 48 h (100 = growth as untreated, 0 = no growth, -100 = all killed)
Holding throughout (details): 10 µM unless noted

The panel holds about 83,000 compounds, 20% with a hit somewhere; the sample as a whole holds those more often.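 96-well plates, one dose, 48 hours. Percent growth reported; active if below 10.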 A number with no mark means an inactive call. Calls of active or inactive are those of the source.

Take `CN(C)c1ccc(/C=C\C2=[N+](C)c3ccccc3C2(C)C)cc1`: the growth is 63.2% in the test on HCT-15 colon; 10.5% in the test with HT29 colon; 31.3% with SNB-75 CNS; 11% with U251 CNS; -4.73% (active) in the test with PC-3 prostate; 3.41% (active) with SK-MEL-5 melanoma. Also, the growth was 15.9% in the test with UACC-62 melanoma and 37.5% in the test with SK-MEL-28 melanoma.

`Cc1cc(-c2nc3ccccc3s2)ccc1NC(=O)COc1ccc(Cl)cc1`: the growth is 92.7% in the test with HCT-15 colon; 101% in the test on HT29 colon; 84.4% in the test with SNB-75 CNS; 94.1% in the test with U251 CNS; 83.2% in the test on PC-3 prostate; 98.8% with SK-MEL-5 melanoma. Moreover, the values for the growth in the test on UACC-62 melanoma, in the test on LOX IMVI melanoma and in the test with SK-MEL-28 melanoma were 96.1%, 94.5% and 114%, respectively.

Take `COc1ccc(Cl)cc1Nc1nc(C(F)(F)F)ccc1C(=O)N/N=C/c1cccnc1`: the growth was 29.1% with HCT-15 colon; 49.6% with HT29 colon; 67.1% in the test on SNB-75 CNS; 40.4% with U251 CNS; 43.7% in the test with PC-3 prostate; 22.2% in the test with SK-MEL-5 melanoma. The figures for the growth in the test on UACC-62 melanoma, in the test on LOX IMVI melanoma and in the test with SK-MEL-28 melanoma were 50.9%, 36.3% and 59.9%, respectively.

For `COc1nc2c(cc1S(=O)(=O)c1ccccc1)CCc1c-2cnn1Cc1ccccc1`, the growth is 43.1% with HCT-15 colon; 13.9% in the test with HT29 colon; 72.1% with SNB-75 CNS; 48.1% with U251 CNS; 38.3% in the test on PC-3 prostate; 34.7% in the test on SK-MEL-5 melanoma. Moreover, the results for the growth in the test with UACC-62 melanoma and in the test on SK-MEL-28 melanoma were 52% and 92.3%, respectively.

Regarding `CCN(CC)CC(O)c1cc(-c2ccc(Cl)cc2)nc2c(C)c(Cl)ccc12` (stereo unspecified), the growth in the test with HCT-15 colon was -86.9% (active); in the test on HT29 colon it was -100% (active); in the test on SNB-75 CNS it was -39.7% (active); in the test on U251 CNS it was -93.5% (active); in the test with PC-3 prostate, -68.4% (active); in the test on SK-MEL-5 melanoma it was -96.6% (active). The growth in the test on UACC-62 melanoma was -92.3% (active); with LOX IMVI melanoma it was -94.7% (active); in the test with SK-MEL-28 melanoma, -85.5% (active).

In the case of `CC(=O)Nc1ccc2c(c1)c(NC(C)=O)nn2C(=O)Nc1ccc(Cc2ccccc2)cc1`, the growth in the test with HCT-15 colon was 78.8%; in the test on HT29 colon, 89.1%; in the test on SNB-75 CNS it was 106%; in the test on U251 CNS it was 69.5%; in the test with PC-3 prostate it was 63.5%; in the test on SK-MEL-5 melanoma, 109%. The results for the growth in the test on UACC-62 melanoma, with LOX IMVI melanoma and with SK-MEL-28 melanoma were 20%, 53.6% and 141%, respectively.

As for `c1ccc(CSc2ncnc3nc[nH]c23)nc1`, the growth is 103% with HCT-15 colon; 112% in the test on HT29 colon; 97.2% in the test with SNB-75 CNS; 113% in the test with U251 CNS; 112% in the test on PC-3 prostate; 100% in the test with SK-MEL-5 melanoma. In addition, the growth with UACC-62 melanoma is 88.4%; with LOX IMVI melanoma, 106%; in the test with SK-MEL-28 melanoma, 128%.

Take `CC(=O)CC(C)(C)c1ccc(Cl)cc1`: the growth is 101% with HCT-15 colon; 98.1% in the test with HT29 colon; 81.9% in the test with SNB-75 CNS; 98.7% in the test with U251 CNS; 93.6% in the test with PC-3 prostate; 108% with SK-MEL-5 melanoma. The growth is 101% in the test on UACC-62 melanoma, 97.3% in the test on LOX IMVI melanoma and 115% in the test on SK-MEL-28 melanoma.

As to `Cc1ccc2c(c1)O/C(=C\c1cccc(OCC(=O)c3ccccc3)c1)C2=O`, the growth in the test with HCT-15 colon is 69.8%; in the test with HT29 colon, 118%; in the test on SNB-75 CNS it was 93.4%; with U251 CNS it was 96.5%; with PC-3 prostate, 358%; with SK-MEL-5 melanoma it was 87.3%. Also, the growth in the test with UACC-62 melanoma was 66.1%; with LOX IMVI melanoma, 101%; in the test with SK-MEL-28 melanoma it was 110%.

Regarding `CN1CCN(Cc2ccc(NC(=O)c3[nH]ncc3Nc3ccnc4ccsc34)cc2)CC1`, the growth with HCT-15 colon is 66.4%; with HT29 colon, 30.1%; in the test on SNB-75 CNS, 20.5%; in the test on U251 CNS, 29.2%; in the test on PC-3 prostate, 34%; in the test with SK-MEL-5 melanoma, 38.4%. The growth was 64.1% in the test with UACC-62 melanoma, 0.622% (active) in the test on LOX IMVI melanoma and 54.9% with SK-MEL-28 melanoma.

Consider `O=[N+]([O-])c1c(F)cccc1Nc1cccc(F)c1`, for which the growth is 104% in the test on HCT-15 colon; 97.5% in the test on HT29 colon; 81.6% in the test on SNB-75 CNS; 105% in the test on U251 CNS; 103% in the test on PC-3 prostate; 101% with SK-MEL-5 melanoma. For the same compound, the growth with SK-MEL-28 melanoma was 118%.

For `Cc1cc(Cl)ccc1Nc1nc(C(F)(F)F)ccc1C(=O)N/N=C/c1ccc(F)cc1`, the growth is 6.36% (active) with HCT-15 colon; 4.55% (active) in the test on HT29 colon; 42% in the test with SNB-75 CNS; 3.86% (active) with U251 CNS; 5.06% (active) with SK-MEL-5 melanoma; 15.4% with UACC-62 melanoma. The values for the growth in the test with LOX IMVI melanoma and in the test on SK-MEL-28 melanoma were 0.251% (active) and 34.1%, respectively.

Take `COc1ccc2c(c1)C(=O)/C(=C/c1cccc(OCC(=O)Nc3nc4c(s3)CCCC4)c1)O2`: the growth in the test with HCT-15 colon is -15.7% (active); in the test with HT29 colon, -74.3% (active); in the test with SNB-75 CNS, 19%; in the test on U251 CNS, 41.9%; in the test on SK-MEL-5 melanoma, -14% (active); in the test with UACC-62 melanoma, 79.1%. The growth in the test with LOX IMVI melanoma was -70.3% (active); with SK-MEL-28 melanoma it was 38.1%.

With `O=C(Nc1nc(-c2ccccc2)cc(-c2ccc(Cl)cc2)n1)c1ccncc1`, the growth with HCT-15 colon was 104%; in the test on HT29 colon it was 96.8%; in the test with SNB-19 CNS it was 90.3%; with U251 CNS, 93%; in the test on PC-3 prostate, 91.4%; in the test on SK-MEL-5 melanoma, 102%. Also, the growth in the test with UACC-62 melanoma is 86.9%; in the test on LOX IMVI melanoma, 91.7%; in the test on SK-MEL-28 melanoma it was 115%.

On to `Nc1c(C(=O)Nc2ccccc2Cl)sc2nc3c(cc12)CCCCCC3`, for which the growth with HCT-15 colon was 25.8%; in the test on HT29 colon, 9.39% (active); in the test on SNB-75 CNS, -20.3% (active); in the test on U251 CNS, 42%; in the test on PC-3 prostate it was 77.5%; in the test on SK-MEL-5 melanoma it was 32.6%. Moreover, the growth in the test with LOX IMVI melanoma was 51%; with SK-MEL-28 melanoma, 57.9%.

Turning to `COc1cccc(NC(=O)c2sc3nc4c(cc3c2N)CN(Cc2ccccc2)CC4)c1`, the growth was 42.2% with HCT-15 colon; 44.5% with HT29 colon; -19.7% (active) in the test with SNB-75 CNS; 71.1% in the test on PC-3 prostate; 62.6% in the test with SK-MEL-5 melanoma; 35.1% with UACC-62 melanoma. Also, the results for the growth in the test on LOX IMVI melanoma and in the test on SK-MEL-28 melanoma were 67.4% and 76.8%, respectively.
